Screening results deposited in PubChem by National Center for Advancing Translational Sciences (NCATS).
This excerpt belongs to a sample that is enriched for hits.
IL1B secr inh = inflammasome signaling inhibition, IL-1 beta readout; AID 743279; THP-1 LPS/ATP IL-1B secretion, AlphaLISA, 16 h; hits give low values; activity change, % at 57.5 µM; actives 4.7% (n = 360,000); in the data active = activity change below about -50%; inconclusive = mostly about -30% to -49%
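Secreted IL-1B measured by AlphaLISA bead assay after 16 h compound exposure of THP-1 cells; compounds (final up to 57.5 uM) added 1 h before LPS (250 ng/mL) and ATP (1.25 mM) stimulation; lower signal means less secretion.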
12-LOX inh = inhibitors of human 12S-lipoxygenase ALOX12. purified 12hLO, xylenol orange hydroperoxide absorbance. Potency, µM (titrated, usually from 108 µM), hits mostly inhibitors. actives 1.1% (n = 580,000). AID 1671190
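Hydroperoxide product was detected by ferrous iron/xylenol orange as the 573 to 405 nm absorbance ratio. Arachidonic acid at 40 uM (final) was turned over for 30 min at room temperature by 150 nM human 12hLO, pH 7.0 Hepes buffer, after 15 min compound preincubation.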
HT1080 IDH1KD tx = HT-1080 IDH1 knockdown cell toxicity (counter line); HT-1080 IDH1 knockdown viability, ATP luminescence, 48 h; Potency, µM (highest dose often 46.1 µM), most hits filed as cytotoxic; actives 2% (n = 360,000)
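Knockdown cells (IDH1KD HT-1080) received compounds 2 h after plating at 750 cells/well and were kept 48 h at 37 °C in 5% FBS RPMI. A CellTiter-Glo luminescence read gave % activity for curve fitting.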
DT40 TDP1 no CPT = qHTS for Inhibitors of human tyrosyl-DNA phosphodiesterase 1 (TDP1): qHTS in cells in absence of CPT; Potency, µM (doses to about 46.2 µM), most hits filed as inhibitors; actives 15% (n = 420,000); AID 686978, 2013; DT40 Tdp1-/- hTDP1 cells, no CPT, ATP luminescence, 48 h; note: nearly all actives have a fitted effect of over 55% in size
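Readout: luminescence from CellTiter-Glo after 30 min in the dark at RT. Cells: DT40 Tdp1-/- with stable hTDP1, 400/well. Exposure: compounds alone, ≥48 hr, 37 °C.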
HT1080-NT tox = kills 2HG-producing HT-1080-NT fibrosarcoma cells; actives 1.6% (n = 360,000); Potency, µM (top dose mostly 46.1 µM), hits mostly cytotoxic; HT-1080-NT fibrosarcoma viability, CellTiter-Glo ATP luminescence, 48 h;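 note: NT is the 2HG producing partner of a matched IDH1 knockdown line; nearly all actives have a fitted effect of over 55% in size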
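Compounds were tested in concentration-response format on HT-1080-NT cells for 48 hours at 37 degrees C. Cell viability came from CellTiter-Glo luminescence; curves were classified by r2, response magnitude and activity.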
TDP1 cell CPT = growth inhibition of DT40 Tdp1-/-;hTDP1 cells with camptothecin (screen for TDP1 inhibitors); chicken DT40 Tdp1-/-;hTDP1 cells + 20 nM CPT, ATP luminescence, 48 h; Potency, µM (doses to about 46.2 µM), most hits filed as inhibitors; actives 12% (n = 420,000); AID 686979; note: nearly all actives have a fitted effect of over 55% in size
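Chicken DT40 Tdp1-/- cells complemented with human TDP1, 400 cells/well, exposed to compounds plus 20 nM camptothecin for at least 48 h at 37 C; viability read as ATP content by CellTiter-Glo luminescence.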
A number is an active result; [ ] = dose if it differs, or a comment. Unless noted, calls come from the whole dose curve; as a rule, active = well fitted curve in the direction sought with a large enough effect; inconclusive = small, poorly fitted or top-dose-only effect, or another doubt; inactive = no such curve, though single readings can be large; an effect the other way counts as inactive or inconclusive.

O=C(COC(=O)c1nn(-c2ccccc2C(F)(F)F)cc1O)c1ccc(OC(F)F)cc1 was read as IL1B secr inh inactive, 12-LOX inh inactive, HT1080 IDH1KD tx inactive, DT40 TDP1 no CPT inactive, HT1080-NT tox inactive and TDP1 cell CPT inactive.
Screening COc1ccc(-c2nc(CNS(=O)(=O)c3ccc(F)cc3)cs2)cc1 returned 12-LOX inh inactive, DT40 TDP1 no CPT 18.4µM and TDP1 cell CPT inconclusive.
Screening O=C(CCCc1nc2ccccc2s1)Nc1nccs1 returned IL1B secr inh inactive, 12-LOX inh inactive, HT1080 IDH1KD tx inactive, DT40 TDP1 no CPT inactive, HT1080-NT tox inactive and TDP1 cell CPT inactive.
For Cc1oc(-c2ccccc2Cl)nc1CS(=O)(=O)CC(=O)NC(C)CCc1ccccc1 (stereo not drawn) the results were 12-LOX inh inactive, DT40 TDP1 no CPT inconclusive and TDP1 cell CPT 16µM.
Screening CCOC(=O)C1=CC[C@@H](c2cccc(Br)c2)N(S(=O)(=O)c2ccc(F)cc2)[C@H]1c1cccc(Cl)c1 returned IL1B secr inh inactive, 12-LOX inh inactive, HT1080 IDH1KD tx inactive, DT40 TDP1 no CPT 10µM, HT1080-NT tox inactive and TDP1 cell CPT 21µM.
Screening O=C1NCCCCCCN(Cc2ccc(F)cc2F)[C@H]2CCC[C@@H]12 returned 12-LOX inh inactive.
Screening COc1cc(N=Nc2ccccc2C(=O)O)ccc1O returned IL1B secr inh inactive, 12-LOX inh inactive, HT1080 IDH1KD tx inactive, DT40 TDP1 no CPT inactive, HT1080-NT tox inactive and TDP1 cell CPT inactive.
Screening CN1CCN(c2ccccc2NC(=O)c2cccc(OCc3ccccc3)c2)CC1 returned IL1B secr inh -65.3, 12-LOX inh inactive, HT1080 IDH1KD tx 17.8µM, DT40 TDP1 no CPT 20.6µM, HT1080-NT tox inconclusive and TDP1 cell CPT inconclusive.
For CC(=O)c1cn(CC(=O)Nc2ccccc2Cl)c2ccccc12 the results were IL1B secr inh inactive, 12-LOX inh inactive, HT1080 IDH1KD tx inconclusive, DT40 TDP1 no CPT 9.2µM, HT1080-NT tox inactive and TDP1 cell CPT 16µM.
For CCOC(=O)[C@H]1[C@H]2COc3ccc(C)cc3[C@@H]2N2C(=O)c3cc(OC)c(OC)cc3NC(=O)[C@@]12C the results were IL1B secr inh inactive, 12-LOX inh inconclusive, HT1080 IDH1KD tx inactive, DT40 TDP1 no CPT inconclusive, HT1080-NT tox inactive and TDP1 cell CPT inconclusive.
For COc1ccc(-c2cc(-c3ccccc3)c(C#N)c(S(C)=O)n2)cc1 (stereo not drawn) the results were IL1B secr inh -96, 12-LOX inh inactive, HT1080 IDH1KD tx inconclusive, DT40 TDP1 no CPT 3.3µM, HT1080-NT tox inconclusive and TDP1 cell CPT 3.3µM.
COc1ccccc1C(=O)N1CCCC2(COc3ccccc3C(=O)N2)C1 (stereo not drawn) was read as 12-LOX inh inactive.
`COCCOC1CCOC2(CCN(C(=O)c3cc(-c4ccc(F)cc4)n[nH]3)CC2)C1` (stereo not drawn) gave 12-LOX inh inactive.
For CC(=O)NC1CC2(CCN(C(C)=O)CC2)Oc2ccccc21 (stereo not drawn) the results were 12-LOX inh inactive[12.5 µM].
`OCCOCCn1c(C(CO)Nc2nc(-c3ccc(Cl)cc3)cs2)nc2ccccc21` (stereo not drawn) gave IL1B secr inh inconclusive, 12-LOX inh inactive, HT1080 IDH1KD tx inactive, DT40 TDP1 no CPT 18µM, HT1080-NT tox inactive and TDP1 cell CPT 29µM.
COc1ccc(/C=C2/SC(=S)N(Cc3ccccc3)C2=O)cc1O was read as IL1B secr inh inconclusive, 12-LOX inh inactive, HT1080 IDH1KD tx inconclusive, DT40 TDP1 no CPT inactive, HT1080-NT tox inactive and TDP1 cell CPT inactive.
For Cc1cc(C(=O)NCC(C)c2ccccc2)c2cccc(C)c2n1 (stereo not drawn) the results were 12-LOX inh inactive.
Screening COc1ccc(C(=O)NCCNc2nc3c(C)cccc3cc2C#N)cc1OC returned IL1B secr inh inactive, 12-LOX inh inactive, HT1080 IDH1KD tx inactive, DT40 TDP1 no CPT inactive, HT1080-NT tox inactive and TDP1 cell CPT inactive.
